KB-3-1 tox: qHTS assay for MDR1-selective chemotherapeutics: Primary screen using the parental adenocarcinoma cell KB-3-1; KB-3-1 viability, CellTiter-Glo ATP luminescence, 72 h; Potency, µM (titrated, usually from 46.1 µM), actives largely listed as cytotoxic; actives 1.4% (n = 400,000); AID 1347075, 2019; also: nearly all actives have a fitted effect of over 60% in size
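Cytotoxicity measured as CellTiter-Glo luminescence after 72 h at 37 C. Compound titrations were pinned onto drug-naive KB-3-1 parental adenocarcinoma cells grown in DMEM with 10% FBS, and normalized data fitted to concentration-response curves.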
TDP1 cell CPT: qHTS for Inhibitors of human tyrosyl-DNA phosphodiesterase 1 (TDP1): qHTS in cells in presence of CPT; chicken DT40 Tdp1-/-;hTDP1 cells + 20 nM CPT, ATP luminescence, 48 h; Potency, µM (highest dose often 46.2 µM), for inactives: at the top dose activity change, negative = growth inhibition, hits mostly inhibitors; actives 12% (n = 420,000); AID 686979, 2013; also: nearly all actives have a fitted effect of over 55% in size
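Cell growth measured by CellTiter-Glo luminescence after a minimum 48 h, 37 C compound exposure with 20 nM CPT in Tdp1-knockout DT40 cells stably expressing hTDP1, seeded 400/well; qHTS titration format.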
HT1080-NT tox: qHTS for induction of synthetic lethality in tumor cells producing 2HG: qHTS for the HT-1080-NT fibrosarcoma cell line; Potency, µM (titrated, usually from 46.1 µM), without a hit: at the top dose activity, negative = less viability, usual class: cytotoxic; actives 1.6% (n = 360,000); HT-1080-NT fibrosarcoma viability, CellTiter-Glo ATP luminescence, 48 h; AID 686970, 2013;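 also: NT is the 2HG producing partner of a matched IDH1 knockdown line; 0% = DMSO-treated cells and -100% = media-only wells without cells; nearly all actives have a fitted effect of over 55% in size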
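Read-out is CellTiter-Glo luminescence after 10 minutes at room temperature, following 48 hours' compound treatment of HT-1080-NT cells (750 cells/well, RPMI, 5% FBS, 37 degrees C).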
KB-V1 cytotox: qHTS assay for MDR1-selective chemotherapeutics: Primary screen using the drug-selected MDR subline cells KB-V1; Potency, µM (doses to about 46.1 µM), most hits filed as cytotoxic; KB-V1 MDR cells viability, CellTiter-Glo, 72 h; AID 1347076, 2019; actives 3.4% (n = 400,000); also: nearly all actives have a fitted effect of over 60% in size
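Cells of the MDR subline KB-V1 are plated, dosed with compound at multiple concentrations, and incubated 72 h at 37 degrees C; CellTiter-Glo is then added and luminescence read after 10 min.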
TDP1 cell noCPT: qHTS for Inhibitors of human tyrosyl-DNA phosphodiesterase 1 (TDP1): qHTS in cells in absence of CPT; DT40 Tdp1-/- hTDP1 cells, no CPT, ATP luminescence, 48 h; Potency, µM (titrated, usually from 46.2 µM), inactives show at the highest dose activity change, negative = growth inhibition, hits mostly inhibitors; actives 15% (n = 420,000); AID 686978, 2013; also: nearly all actives have a fitted effect of over 55% in size
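Chicken DT40 Tdp1-/- cells stably complemented with human TDP1 were seeded at 400 cells/well with DMSO in place of 20 nM camptothecin. After compound pinning, cells grew at least 48 hr at 37 °C; viability read by CellTiter-Glo luminescence.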
HT1080 IDH1KD tx: qHTS for induction of synthetic lethality in tumor cells producing 2HG: qHTS for the HT-1080-IDH1KD cell line | HT-1080 IDH1 knockdown viability, ATP luminescence, 48 h | Potency, µM (titrated, usually from 46.1 µM), without a hit: at the highest dose activity, negative = toxicity, actives largely listed as cytotoxic | actives 2% (n = 360,000);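 also: 0% = DMSO wells and -100% = cell-free medium wells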
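CellTiter-Glo luminescence after 48 h compound exposure at 37 degrees C of IDH1-knockdown HT-1080 cells in 5% FBS RPMI. %Activity scaled between DMSO wells and cell-free media wells, with curves fitted and assigned curve classes.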
* = called active by the depositor; i = inactive; ? = inconclusive; · = no result given; [ ] = dose if it differs, or a comment. This is a sample that favours compounds with a hit; in the whole collection about 19% have one here. Calls follow the shape of the dose curve; as a rule, active = well fitted curve in the direction sought with a large enough effect; inconclusive = small, poorly fitted or top-dose-only effect, or another doubt; inactive = no such curve, though single readings can be large; an effect the other way counts as inactive or inconclusive. Unless noted, % is scaled to controls: 0 for no effect and ±100 for the full control effect; potency is read from the fitted curve at half-maximal effect.

SMILES	KB-3-1 tox	TDP1 cell CPT	HT1080-NT tox	KB-V1 cytotox	TDP1 cell noCPT	HT1080 IDH1KD tx
NC(=O)CSc1nc(C23CC4CC(CC(C4)C2)C3)nc2ccccc12	i	?	-2.3%	i	25.9µM*	-1.5%
C=CCN(C(=O)CCC(=O)Nc1cc(C)on1)C(C(=O)NC1CCCC1)c1ccc(CC)cc1 (configuration not stated)	i	?	-10.2%	?	14.6µM*	-19.7%
O=C(NCCc1ccccc1)c1cnc2ccccc2n1	i	?	12.9%	i	-17.9%	23.5%
Cc1noc(C)c1NC(=O)Nc1cccc2c1O[C@@H](CN(C)C(=O)Nc1ccc3c(c1)OCO3)[C@@H](C)CN([C@H](C)CO)C2=O	i	?	13.2%	i	?	12.6%
CC1(C)C2C(Cl)(Cl)C2(C)c2ccccc2N1C=O (configuration not stated)	i	20.2%	13.6%	i	-7.8%	0.5%
COc1ccc(CN2CC(=O)N3[C@H]4c5cc(C)ccc5OC[C@@H]4[C@H](c4ccccc4)[C@]3(C)C2=O)cc1	?	?	-1.2%	i	20.6µM*	-9.1%
CN1N/C(=C\c2ccccc2)N=C2C(=O)N(C)C(=O)N=C21	i	1.41µM*	·	i	?	·
COc1ccc(Oc2ncc3nc(-c4ccc(OC)cc4)c(=O)n(C)c3n2)cc1	·	-10.7%	·	·	-14.8%	·
COc1ccc(/C=C/C(=O)Nc2ccc(C(C)=O)cc2)cc1S(=O)(=O)N1CCOCC1	i	0.4%	2.7%	?	-21.5%	6.6%
COc1ccc2[nH]cc(CCN3C(=O)CCC3=O)c2c1	i	-7.1%	17.5%	?	-2.8%	20.1%
Cc1cc(C)cc(OCCn2c(CCNC(=O)C3CCCCC3)nc3ccccc32)c1	i	?	·	i	?	·
Cc1c(C(=O)NN2CCOCC2)nn(-c2ccc(Cl)cc2Cl)c1-c1ccc(I)cc1	·	-3.8%	·	·	0.9%	·
COc1ccc2[nH]cc(CCNc3ncncc3-c3ccc4c(c3)OCO4)c2c1	·	6.51µM*	·	·	18.4µM*	·
O=C(CC1C[C@H](C(=O)N2CCOCC2)[C@@]2(CCC3CCCC3)c3[nH]c4ccccc4c3CCN2C1=O)NCCN1CCOCC1 (some centres not stated)	i	?	4.4%	i	?	0.4%
Cc1cccc(C(=O)Nc2ccccc2OCc2cc(=O)n3ccccc3n2)c1	·	-11.2%	·	·	-12.1%	·
c1ccc(OCCNc2ccn3nc(-c4cccs4)cc3n2)cc1	i	?	?	i	?	-4.1%
Cc1ccccc1CN1CCCC(C(=O)Nc2ccc(-c3ccn[nH]3)cc2)C1 (configuration not stated)	?	16.4µM*	-10.0%	11.6µM*	?	?
Cc1ccc(NC(=O)c2ccc(S(=O)(=O)NCc3ccco3)cc2)cc1	i	-26.8%	?	i	-12.0%	-16.9%
O=C1CCN(CC2CCCCC2)C=C1C(=O)c1ccccc1	i	-18.6%	17.7%	i	-28.0%	22.5%
CCCCNC(=O)C1(C)CCCCN1C(=O)c1c(C)noc1C (configuration not stated)	i	-2.2%	4.7%	i	-3.4%	5.1%
Cc1c(Cl)cccc1NC(=O)Nc1c[nH]c(=O)[nH]c1=O	i	-2.7%	·	i	-0.8%	·
CCCCN1CC(COCc2ccccc2)Oc2cccc(Oc3ccc(F)cc3)c2S1(=O)=O (configuration not stated)	i	?	-0.5%	i	?	4.1%
COc1ccc(-c2cc(-c3ccc(Cl)cc3)n[nH]2)c(O)c1	i	?	-3.7%	i	?	3.2%
COc1ccc(C2CC(=O)Nc3cc(OC)c(OC)cc32)cc1Br (configuration not stated)	i	-16.4%	8.5%	i	-8.0%	2.2%
COc1ccc(C2c3c(n(C)c4ccccc34)C(=O)N2CC(=O)Nc2ccc(C)c(Cl)c2)cc1 (configuration not stated)	i	?	·	i	?	·
SMILES	KB-3-1 tox	TDP1 cell CPT	HT1080-NT tox	KB-V1 cytotox	TDP1 cell noCPT	HT1080 IDH1KD tx
COc1ccc(C(=O)NCC(C)(C)SCc2c(C)cc(C)cc2C)cc1	i	23.1µM*	?	18.4µM*	15.8µM*	-9.0%
Cc1cc(S(=O)(=O)Nc2ccc(-c3ccc(N4CCCCC4)nn3)cc2)c(C)cc1Cl	i	13µM*	·	?	?	·
CC(C)COc1ccc(C(=O)NCC2(N3CCN(C)CC3)CCCCC2)cc1	·	?	·	·	18.4µM*	·
COC(=O)c1cc(=O)nc(NN=C2c3ccccc3-c3ccccc32)s1	i	23.1µM*	?	i	?	?
c1cnn(-c2nc(N3CCOCC3)nc(N3CCOCC3)n2)c1	?	6.51µM*	-19.0%	?	5.8µM*	-28.0%
CCN(CC(=O)NCc1ccc(Cl)cc1)C(=O)c1cccc(S(=O)(=O)Nc2ccc(OC)cc2)c1	i	?	0.7%	i	10.3µM*	5.4%
O=C(CSc1ccccc1)N/N=C/c1ccccc1O	i	4.11µM*	?	i	2.59µM*	8.2µM*
O=C(Cn1nc(-c2ccccc2)nc(Cc2ccccc2)c1=O)Nc1ccccc1	·	-8.0%	·	·	-20.2%	·
CCOC(=O)c1c(C)[nH]c(C(=O)CSc2ccc(Cl)cc2)c1C	i	-19.3%	-13.6%	18.4µM*	?	?
COC(=O)CC1Oc2ccc(Cl)cc2-n2cc(-c3ccc(C)cc3)nc21 (configuration not stated)	i	9.2µM*	·	i	6.51µM*	·
CCCc1cc(=O)[nH]c(SCC(=O)Nc2cc(S(=O)(=O)N3CCCCC3)ccc2Cl)n1	8.2µM*	-14.8%	6.51µM*	?	4.1%	14.6µM*
O=C(NC1CC1)c1ccc(Cn2c(SCc3cccc(F)c3)nc3cccnc32)cc1	·	?	·	·	8.2µM*	·
COc1ccc(C(=O)Nc2cccc(C(=O)Nc3cc(C)ccn3)c2)cc1	i	?	0.7%	i	20.6µM*	4.6%
Cc1ccc(S(=O)(=O)N2CCOCC2)cc1C(=O)OCC(=O)N1CCc2ccccc2C1	i	?	?	11.6µM*	23.1µM*	3.2%
